Assay results reported in PubChem BioAssay (NCI).
About 79,000 compounds went through this panel and 15% of them were active in at least one assay; those are over-represented in the sample as a whole. Cut-off read from the data, not from the text of the source: active = growth inhibition above about 70%; inactive = the rest.

How the values were obtained:
[1] = NCI Yeast Anticancer Drug Screen. Data for the rad50 strain (AID 155);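 note: 0% = growth of vehicle-only cultures of the same strain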; conditions: S. cerevisiae rad50 strain growth inhibition; at 50.0 µM; hits give high values
Outline: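 Vehicle-treated cultures provide the reference for the growth inhibition reported for compound-exposed, repair-deficient yeast.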

[2] = NCI Yeast Anticancer Drug Screen. Data for the mec2-1 strain (AID 157); conditions: S. cerevisiae mec2-1 strain, at 50.0 µM, hits give high values
Outline: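 Each compound was tested on mec2-1 yeast, a strain altered in DNA damage repair or cell cycle control. Growth inhibition is reported relative to vehicle.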

[3] = NCI Yeast Anticancer Drug Screen. Data for the sgs1 mgt1 strain (AID 161);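 note: 0% = growth of cultures given vehicle only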; conditions: S. cerevisiae sgs1 mgt1 strain, at 50.0 µM, hits give high values
Outline: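 Test agents were incubated with a DNA-repair-mutant yeast strain. Growth was then read and compared against vehicle-treated controls.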

[4] = NCI Yeast Anticancer Drug Screen. Data for the cln2 rad14 strain (AID 165);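 note: 0% = growth equal to vehicle treated cultures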; conditions: S. cerevisiae cln2 rad14 strain, at 50.0 µM, hits give high values
Outline: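 Test compounds were added to cln2 rad14 yeast cultures; inhibition of growth was then determined by comparison with vehicle treatment.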

[5] = NCI Yeast Anticancer Drug Screen. Data for the bub3 strain (AID 167); conditions: S. cerevisiae bub3 mutant strain, at 50.0 µM, hits give high values
Outline: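 Mutant yeast screening strain plus compound; vehicle-treated cultures serve as the 0% inhibition reference.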

[6] = NCI Yeast Anticancer Drug Screen. Data for the mlh1 rad18 strain (AID 175); conditions: S. cerevisiae mlh1 rad18 strain growth inhibition; at 50.0 µM; hits give high values
Outline: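 Inhibition values reflect reduced growth of mutant yeast versus vehicle-treated controls following compound exposure; the mutations affect DNA damage repair.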

Measured: growth inhibition

O=c1ccc2ccc(O)cc2o1
inactive: [1] -1.45% | [2] -6.7% | [3] 0.9% | [4] 2.05% | [5] -4.65% | [6] -11.8%

CCOC(=O)N1C2CC=CCC1C1(c3ccccc3)OC2(c2ccccc2)c2ccccc21
inactive: [1] -16.7% | [2] -3.95% | [3] -4.6% | [4] 5.05% | [5] -1.05% | [6] -24.1%

CC(=O)OCC1OC(n2ccc(NC(=O)Nc3ccn(C4OC(COC(C)=O)C(OC(C)=O)C4OC(C)=O)c(=O)n3)nc2=O)C(OC(C)=O)C1OC(C)=O (stereo not given)
inactive: [1] -2.25% | [2] -11.1% | [3] 8.25% | [4] -5.35% | [5] -2.25% | [6] 10.9%

CCOC(=O)C1=NN(c2ccccc2)C(=O)/C1=C\N1C(=S)NC(=O)/C1=C\c1cccc([N+](=O)[O-])c1
inactive: [1] 11.2% | [2] -11.6% | [3] 1.25% | [4] 31.3% | [5] -4.8% | [6] -4.8%

CC1=CCC(C(C)(C)NC(=O)c2ccccc2)C/C1=N/O (stereo not given)
inactive: [1] -56.7% | [2] -43% | [3] -60.3% | [4] -49.2% | [5] -43.7% | [6] -66.5%

CC(C)CC(=O)NC(C(=O)NC(C(=O)NC(CC(C)C)C(O)CC(=O)NC(C)C(=O)NC(CC(C)C)C(O)CC(=O)O)C(C)C)C(C)C (stereo not given)
inactive: [1] 5.8% | [2] -18.4% | [3] -20.9% | [4] 7.6% | [5] 5.95% | [6] -9.75%

CC(C)c1cccc(C(C)C)c1NC(=O)C(=O)C1SC(=S)NC1=O (stereo not given)
inactive: [1] -23.6% | [2] -13.1% | [3] -18.9% | [4] 8.75% | [5] -11.3% | [6] -29.6%

CCOC(=O)CNC(=O)C(=[N+]=[N-])C(=O)COc1ccc(Cl)cc1Cl
inactive: [1] 3.4% | [2] -9% | [3] 18.1% | [4] -18.3% | [5] 19.4% | [6] -5.05%

Cc1c[nH]c2nc(C)n(-c3ccccc3F)c(=N)c12
inactive: [1] -8.5% | [2] -2.75% | [3] -9.35% | [4] -8.7% | [5] -10.8% | [6] -0.95%

CC(=O)Oc1ccc(C(=O)c2ccc(OC(C)=O)cc2)cc1
inactive: [1] -7.5% | [2] -16.6% | [3] 6.25% | [4] -22.4% | [5] -4.45% | [6] 22.2%

S=C(N/N=C\c1ccccc1)Nc1ccccc1
inactive: [1] 6.65% | [2] -1.05% | [3] -8.2% | [4] 8.65% | [5] 10.8% | [6] 14.9%

CC(C)OC(=O)NC1CCC2CCCCC2C1 (stereo not given)
inactive: [1] 2.7% | [2] 11.5% | [3] -8.3% | [4] -19.9% | [5] 15.7% | [6] -4.75%

C/C(CC(O)(C(F)(F)F)C(F)(F)F)=N\NC(N)=S
inactive: [1] -30.1% | [2] -14.7% | [3] -12.9% | [4] 9.55% | [5] 7.1% | [6] -9.3%

O=C(c1ccccc1)c1ccc(N2CCOCC2)cc1
inactive: [1] -29.4% | [2] -44.9% | [3] 24.4% | [4] 4.75% | [5] -7.85% | [6] -5.7%

Cc1nn(C(N)=S)c(C)c1N=Nc1ccc(Cl)cc1
inactive: [1] 9.6% | [2] -0.25% | [3] 10.8% | [4] -62.8% | [5] -8.35% | [6] 19.9%

OC(c1cccnc1)C(CCc1ccccn1)c1ccccn1 (stereo not given)
inactive: [1] 2.65% | [2] 13.1% | [3] -4.6% | [4] -46% | [5] 4.3% | [6] 4%

COC(=O)CC1=NNC(=O)C1
inactive: [1] -11.7% | [2] -15.1% | [3] -14% | [4] -18.1% | [5] -7.35% | [6] -19.8%

O=C(c1ccccc1)c1ccc2cccc3c2c1CC3
inactive: [1] 40.2% | [2] 14.6% | [3] 32.1% | [4] 20.8% | [5] 51.6% | [6] 34.4%

Cc1cc2nc(-c3ccccc3O)[nH]c2cc1C
inactive: [1] -14.2% | [2] -29.9% | [3] -5.25% | [4] 2.1% | [5] -29.6% | [6] 9.35%

CCC1=C[C@H]2CN(CCc3c([nH]c4ccccc34)[C@@](C(=O)OC)(c3cc4c(cc3OC)N(C)[C@H]3C(C(=O)OC)=C[C@]5(CC)C=CCN6CC[C@]43[C@@H]65)C2)C1
inactive: [1] -14.7% | [2] -14.4% | [3] -4.75% | [4] -13.5% | [5] -0.8% | [6] -18.9%
